From PubChem BioAssay (NCATS)
Inconclusive results are not listed. Where a call stands in place of a potency, no number is given. Calls of active or inactive are those of the source. Unless noted, the call rests on the fitted dose curve; in most records, active means well fitted curve in the direction sought with a large enough effect; inconclusive means small, poorly fitted or top-dose-only effect, or another doubt; inactive means no such curve, though single readings can be large; an effect the other way counts as inactive or inconclusive.

Legend:
[1] = qHTS for differential inhibitors of proliferation of Plasmodium falciparum line HB3 (AID 1886); conditions: Potency: Plasmodium falciparum HB3 proliferation inhibition;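 further: parasites grown with compound for 72 h before SYBR Green readout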; further: potency means the concentration at half of the fitted maximal effect
[2] = target: Ferritin light chain (Equus caballus) (UniProt P02791); experiment: qHTS Validation Assay for Identification of Novel General Anesthetics (AID 2323); further: series mostly up to about 77 µM
Chain of Ferritin light chain (Equus caballus) (P02791 2-175 limits assumed): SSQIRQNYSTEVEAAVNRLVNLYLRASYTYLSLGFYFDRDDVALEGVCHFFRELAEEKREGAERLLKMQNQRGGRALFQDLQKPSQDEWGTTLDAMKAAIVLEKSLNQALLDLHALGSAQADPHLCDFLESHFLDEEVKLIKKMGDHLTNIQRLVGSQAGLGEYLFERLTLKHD
Summary of the method: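 10 uM horse-spleen apoferritin + 1-AMA (50% saturated, PBS); cpd pin-transferred, 10 min RT. Ex 380/Em 535 nm endpoint. Activity normalized between free 1-AMA and 1-AMA/apoferritin; 4-parameter Hill fit of concentration-response.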

[3] = target: ATP-dependent DNA helicase Q1 (Homo sapiens) (UniProt P46063); experiment: qHTS Validation Assay for Inhibitors of RecQ-Like Dna Helicase 1 (RECQ1) (AID 2353)
Chain of ATP-dependent DNA helicase Q1 (Homo sapiens) (P46063 whole entry, looked up): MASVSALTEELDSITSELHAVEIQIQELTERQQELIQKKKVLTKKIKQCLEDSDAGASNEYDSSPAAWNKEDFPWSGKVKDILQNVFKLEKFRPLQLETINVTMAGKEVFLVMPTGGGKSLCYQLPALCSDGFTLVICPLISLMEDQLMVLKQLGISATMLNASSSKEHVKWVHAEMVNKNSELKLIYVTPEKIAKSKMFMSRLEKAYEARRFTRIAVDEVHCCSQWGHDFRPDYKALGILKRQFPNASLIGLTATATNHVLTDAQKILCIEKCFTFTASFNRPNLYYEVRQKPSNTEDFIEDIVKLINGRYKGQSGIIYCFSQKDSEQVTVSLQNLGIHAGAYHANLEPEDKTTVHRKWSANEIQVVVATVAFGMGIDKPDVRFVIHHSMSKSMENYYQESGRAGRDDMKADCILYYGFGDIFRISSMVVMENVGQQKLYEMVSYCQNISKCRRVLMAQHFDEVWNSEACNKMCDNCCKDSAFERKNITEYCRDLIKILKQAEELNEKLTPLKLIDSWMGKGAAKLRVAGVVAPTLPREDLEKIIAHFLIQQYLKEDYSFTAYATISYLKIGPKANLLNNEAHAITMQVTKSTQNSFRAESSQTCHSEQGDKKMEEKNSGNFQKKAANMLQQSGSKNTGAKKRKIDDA
Summary of the method: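 RECQ1T1 50 nM; forked duplex (20 bp + 30-nt ss tails) 200 nM, ATP 2 mM final; pH 8.0, 2 mM MgCl2, 2.5 ug/ml poly(dI-dC); 15 min compound preincubation; discontinuous kinetic read over 2 h at RT.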

[4] = target: RecQ-like DNA helicase BLM (Homo sapiens) (UniProt P54132); experiment: qHTS Validation Assay for Inhibitors of Bloom's syndrome helicase (BLM) (AID 2364)
Chain of RecQ-like DNA helicase BLM (Homo sapiens) (P54132 whole entry, looked up): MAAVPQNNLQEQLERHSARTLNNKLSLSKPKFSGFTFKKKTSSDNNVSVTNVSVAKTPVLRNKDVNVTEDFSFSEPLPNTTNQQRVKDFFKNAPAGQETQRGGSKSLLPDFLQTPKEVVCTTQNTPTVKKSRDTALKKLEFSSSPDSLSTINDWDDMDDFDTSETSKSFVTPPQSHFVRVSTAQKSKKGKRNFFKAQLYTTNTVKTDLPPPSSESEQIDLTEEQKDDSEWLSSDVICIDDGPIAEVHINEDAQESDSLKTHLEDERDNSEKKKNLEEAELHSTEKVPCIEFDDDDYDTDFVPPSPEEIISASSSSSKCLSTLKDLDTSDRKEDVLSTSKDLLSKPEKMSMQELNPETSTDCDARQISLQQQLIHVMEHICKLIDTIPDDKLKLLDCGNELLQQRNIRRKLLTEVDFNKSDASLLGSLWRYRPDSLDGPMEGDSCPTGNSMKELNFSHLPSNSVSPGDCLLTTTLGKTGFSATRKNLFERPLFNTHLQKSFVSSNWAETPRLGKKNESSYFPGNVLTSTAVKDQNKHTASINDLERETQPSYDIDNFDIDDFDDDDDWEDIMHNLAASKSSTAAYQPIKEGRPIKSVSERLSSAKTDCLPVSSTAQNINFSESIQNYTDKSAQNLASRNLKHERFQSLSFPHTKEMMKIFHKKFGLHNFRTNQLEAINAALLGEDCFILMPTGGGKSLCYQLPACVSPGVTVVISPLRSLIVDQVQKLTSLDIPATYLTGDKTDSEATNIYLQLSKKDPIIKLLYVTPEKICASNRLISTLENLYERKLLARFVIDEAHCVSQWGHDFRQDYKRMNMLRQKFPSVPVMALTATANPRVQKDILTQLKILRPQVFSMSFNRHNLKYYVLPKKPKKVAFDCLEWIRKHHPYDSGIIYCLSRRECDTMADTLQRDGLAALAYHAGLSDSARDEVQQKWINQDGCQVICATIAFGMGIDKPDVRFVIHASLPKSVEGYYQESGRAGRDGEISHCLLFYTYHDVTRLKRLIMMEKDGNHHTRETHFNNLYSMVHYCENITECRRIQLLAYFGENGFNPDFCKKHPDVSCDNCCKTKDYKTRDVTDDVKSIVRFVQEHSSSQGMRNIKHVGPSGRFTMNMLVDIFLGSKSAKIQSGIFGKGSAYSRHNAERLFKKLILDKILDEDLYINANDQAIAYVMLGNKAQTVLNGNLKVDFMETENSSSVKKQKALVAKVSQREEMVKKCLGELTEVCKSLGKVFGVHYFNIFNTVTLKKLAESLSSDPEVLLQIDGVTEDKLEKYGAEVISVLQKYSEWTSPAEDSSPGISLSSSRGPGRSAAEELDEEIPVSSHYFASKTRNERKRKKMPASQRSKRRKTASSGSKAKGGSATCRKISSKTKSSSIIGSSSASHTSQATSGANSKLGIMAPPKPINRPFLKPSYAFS
Summary of the method: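 50 nM BLM preincubated 15 min at room temperature with compound in pH 8.0 Tris buffer containing 2.5 ug/ml poly(dI-dC); started with 200 nM TAMRA/BHQ-2 forked duplex and 2 mM ATP (final). Unwinding read as TAMRA fluorescence increase, two reads 2 h apart.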

[5] = Cytometric Cell-Based qHTS for Inhibitors of the mTORC1 Signaling Pathway in MEF (Tsc2-/-, p53-/-) Cells (AID 2660);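 further: Tsc2 and p53 null MEFs carrying empty vector with compound for 24 h; percent of cells above a phospho-rpS6 to PI ratio cutoff in each well; series mostly up to about 38 µM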
Summary of the method: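 Immunofluorescence qHTS of rpS6 Ser235/236 phosphorylation: MEFs (Tsc2-/-, p53-/-) treated 24 h, 37 C, in DMEM + 10% FBS. Alexa-488 signal normalized to PI count, referenced to rapamycin (7.5 nM) and DMSO; PI cell number recorded for viability.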

[6] = High Content Imaging Cell-Based qHTS for Inhibitors of the mTORC1 Signaling Pathway in MEF (Tsc2-/-, p53-/-) Cells (AID 2666);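 further: percent of cells scored positive for phospho-rpS6 Ser235/236 immunostaining by imaging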
Summary of the method: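 MEF Tsc2-/- p53-/- (empty vector), DMEM/10% FBS; cpd 24 h 37 °C; PFA fix, Alexa-488 p-rpS6 S235/236 Ab, Hoechst; imaged; rapamycin-defined inhibition; % positive cells/well.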

[7] = High Content Imaging Cell-Based qHTS for Inhibitors of the mTORC1 Signaling Pathway in MEF Cells (AID 2667); further: potency means the concentration at half of the fitted maximal effect
Summary of the method: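 Read-out is the share of phospho-rpS6-positive cells per well, from Hoechst-normalized Alexa-488 Ser235/236 staining imaged on IN Cell. Cells: WT Tsc2-expressing Tsc2-/-, p53-/- MEFs exposed to compound for 24 hrs.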

[8] = target: Ubiquitin carboxyl-terminal hydrolase 2 (Homo sapiens) (UniProt O75604); experiment: qHTS Validation Assay for Inhibitors of Ubiquitin-specific Protease USP2a Using CHOP2 as the Reporter (AID 463106)
Chain of Ubiquitin carboxyl-terminal hydrolase 2 (Homo sapiens) (O75604 whole entry, looked up): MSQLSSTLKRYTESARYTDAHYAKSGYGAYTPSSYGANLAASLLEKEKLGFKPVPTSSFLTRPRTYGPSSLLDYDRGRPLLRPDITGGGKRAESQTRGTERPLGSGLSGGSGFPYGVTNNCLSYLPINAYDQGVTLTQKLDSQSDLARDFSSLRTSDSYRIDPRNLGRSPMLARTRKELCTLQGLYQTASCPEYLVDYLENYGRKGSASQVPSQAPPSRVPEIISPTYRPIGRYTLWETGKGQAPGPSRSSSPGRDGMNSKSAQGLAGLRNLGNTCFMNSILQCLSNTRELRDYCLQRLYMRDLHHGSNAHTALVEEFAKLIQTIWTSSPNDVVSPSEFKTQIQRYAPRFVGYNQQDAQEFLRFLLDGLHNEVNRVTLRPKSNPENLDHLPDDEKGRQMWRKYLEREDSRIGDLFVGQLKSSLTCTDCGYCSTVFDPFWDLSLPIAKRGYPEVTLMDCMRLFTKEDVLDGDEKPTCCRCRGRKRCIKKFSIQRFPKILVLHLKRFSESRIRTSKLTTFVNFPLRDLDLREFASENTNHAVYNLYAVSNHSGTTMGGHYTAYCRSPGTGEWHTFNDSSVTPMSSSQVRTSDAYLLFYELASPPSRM
Summary of the method: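 Fluorescence read-out at Ex 485nm/Em 531nm after 60min RT, following addition of 25nM Ub-CHOP2 plus 25nM reporter substrate to USP2 core (10nM) pretreated 30min with compound. Data normalized to NEM full inhibition; concentration-response curves fitted.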

[9] = target: DNA polymerase III PolC-type (Bacillus subtilis (strain 168)) (UniProt P13267); experiment: qHTS Validation Assay for the Inhibitors of DNA Replication in Gram-Positive Bacteria (AID 485295);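 further: reconstituted holoenzyme with PolC plus beta clamp SSB and primase; PicoGreen fluorescence of double-stranded DNA made on primed circular M13 template; series mostly up to about 57 µM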
Summary of the method: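 PicoGreen fluorescence (ex 480–485/em 535–540 nm) reports dsDNA synthesized on ssM13Gori template with dNTPs/NTPs. Enzyme: holoenzyme rebuilt from purified PolC, beta subunit, SSB and primase. Compound preincubated before substrate addition; RT throughout.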

[10] = target: Tumor susceptibility gene 101 protein (Homo sapiens) (UniProt Q99816); experiment: qHTS Validation Assay for Iinhibitors of HIV-1 Budding by Blocking the Interaction of PTAP/TSG101 (AID 485342; calls by dose curve)
Chain of Tumor susceptibility gene 101 protein (Homo sapiens) (Q99816 whole entry, looked up, the tested form may be a part): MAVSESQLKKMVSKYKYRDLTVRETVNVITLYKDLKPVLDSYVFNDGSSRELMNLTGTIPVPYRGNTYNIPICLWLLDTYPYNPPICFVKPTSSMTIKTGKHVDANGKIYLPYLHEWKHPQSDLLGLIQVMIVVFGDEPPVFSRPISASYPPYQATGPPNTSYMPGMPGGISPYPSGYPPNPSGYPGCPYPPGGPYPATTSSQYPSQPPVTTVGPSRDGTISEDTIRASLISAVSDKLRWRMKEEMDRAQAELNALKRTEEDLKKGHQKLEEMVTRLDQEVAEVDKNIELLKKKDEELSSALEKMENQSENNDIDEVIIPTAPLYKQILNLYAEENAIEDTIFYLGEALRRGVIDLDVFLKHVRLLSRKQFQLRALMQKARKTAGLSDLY
Summary of the method: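 FP read-out: FITC-PTAP peptide, 50 nM final, binding Tsg101 binding domain, 10 uM final; 20 min r.t.; 10 mM HEPES pH 7.5, 0.15 M NaCl, 0.01% Tween 20, 3 mM EDTA, 0.1 mM TCEP.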

[11] = qHTS Validation Assay to Find Inhibitors of Chronic Active B-Cell Receptor Signaling (AID 485345; active means well fitted curve in the direction sought with a large enough effect in the main read-out, with a control signal flat, not every such curve was filed as active)
Summary of the method: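 TMD8 ABC-DLBCL cells stably carrying doxycycline-inducible IkappaBalpha–green luciferase fusion plus unfused red luciferase; compounds 46 uM to 3 nM, 4 h at 37C with doxycycline. Corrected green/red luminescence ratio normalized to 10 uM MG-132 and basal cell wells; curves fitted.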

[12] = target: Beta-2 adrenergic receptor (Homo sapiens) (UniProt P07550); experiment: qHTS validation assay of beta-arrestin-biased ligands of beta2-adrenergic receptor (AID 485366)
Chain of Beta-2 adrenergic receptor (Homo sapiens) (P07550 whole entry, looked up): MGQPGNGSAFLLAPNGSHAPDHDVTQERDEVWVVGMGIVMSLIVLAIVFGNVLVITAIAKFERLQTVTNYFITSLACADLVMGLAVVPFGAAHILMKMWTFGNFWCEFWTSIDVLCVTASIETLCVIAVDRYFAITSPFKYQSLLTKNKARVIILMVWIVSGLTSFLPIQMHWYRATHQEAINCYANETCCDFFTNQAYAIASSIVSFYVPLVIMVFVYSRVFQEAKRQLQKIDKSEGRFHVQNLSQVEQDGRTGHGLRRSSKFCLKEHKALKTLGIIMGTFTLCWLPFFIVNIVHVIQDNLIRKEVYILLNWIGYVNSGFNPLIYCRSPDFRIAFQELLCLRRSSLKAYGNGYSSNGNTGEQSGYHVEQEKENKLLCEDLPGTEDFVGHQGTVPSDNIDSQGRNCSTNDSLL
Summary of the method: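 Agonism was measured as beta-arrestin recruitment to recombinant beta2-AR, releasing tTA to drive luciferase. Cells were exposed for 18 hr at 37 degrees C to a series up to 46 microM. %Activity from corrected luminescence gave concentration-response curves.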

[13] = Cytometry Cell-Based qHTS for Inhibitors of the mTORC1 Signaling Pathway in MEF cells (AID 2668); further: potency means the concentration at half of the fitted maximal effect
Summary of the method: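 Read-out: phospho-rpS6 Ser235/236 immunofluorescence normalized to propidium iodide intensity, scored as % active cells against a rapamycin (7.5 nM) threshold. Cells: Tsc2-/-, p53-/- MEFs stably expressing WT Tsc2, compound-treated 24 hrs at 37 degree Celsius.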

[14] = Validation screen for small molecules that induce DNA re-replication in MCF 10A normal breast cells (AID 463097); further: nearly all actives have a fitted effect of over 60% in size
Summary of the method: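 250 MCF 10A cells/well; compound pin-transferred; 48 hr, 37 C, 5% CO2; Hoechst 40 min; imaged 405/500-530 nm. Hits = more high-intensity nuclei.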

[15] = Quantitative high throughput screen for delayed death inhibitors of the malarial parasite plastid, 96 hour incubation (AID 488745); further: nearly all actives have a fitted effect of over 70% in size; further: potency means the concentration at half of the fitted maximal effect
Summary of the method: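 Readout is firefly luciferase luminescence from an integrated reporter in P. falciparum; lower signal marks inhibited growth. Cultures at 2% hematocrit and 0.1% parasitemia were treated with compound across two generations (96 h, 37 C, 5% CO2).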

[16] = Quantitative high throughput screen for delayed death inhibitors of the malarial parasite plastid, 48 hour incubation (AID 488752); further: nearly all actives have a fitted effect of over 65% in size
Summary of the method: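 First, compound was pinned into RPMI 1640 medium containing 0.5% Albumax. Next, reporter-parasite-infected erythrocytes were added to 2% hematocrit and 0.1% parasitemia. After 48 h at 37 C under 5% CO2, luciferase detection reagent was added and luminescence read.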

[17] = target: Thioredoxin reductase 1, cytoplasmic (Rattus norvegicus) (UniProt O89049); experiment: qHTS Assay for Substrates of Mammalian Selenoprotein Thioredoxin Reductase 1 (TrxR1) (AID 488772);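 further: series mostly up to about 57 µM; a drop in NADPH fluorescence below the no-compound background marks a TrxR1 substrate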
Chain of Thioredoxin reductase 1, cytoplasmic (Rattus norvegicus) (O89049 whole entry, looked up): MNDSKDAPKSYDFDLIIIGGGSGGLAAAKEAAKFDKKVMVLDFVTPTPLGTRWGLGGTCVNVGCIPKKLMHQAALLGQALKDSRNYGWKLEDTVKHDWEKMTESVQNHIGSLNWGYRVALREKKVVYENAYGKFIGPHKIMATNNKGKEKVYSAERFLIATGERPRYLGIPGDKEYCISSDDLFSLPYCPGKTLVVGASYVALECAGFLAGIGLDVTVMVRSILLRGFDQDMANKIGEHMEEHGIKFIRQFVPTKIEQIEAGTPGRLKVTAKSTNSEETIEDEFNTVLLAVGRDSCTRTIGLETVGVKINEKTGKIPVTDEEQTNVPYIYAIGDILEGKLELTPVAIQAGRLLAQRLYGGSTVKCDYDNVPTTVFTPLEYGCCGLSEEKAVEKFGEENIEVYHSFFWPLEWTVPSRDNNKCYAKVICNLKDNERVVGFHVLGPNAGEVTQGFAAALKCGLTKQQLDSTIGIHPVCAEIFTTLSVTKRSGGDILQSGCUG
Summary of the method: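 In this dual-purpose format, potential substrates are identified from the first fluorescence read after selenite addition, not from the 8-minute delta. Rat enzyme is preincubated with NADPH and then with compound at ~22 deg C.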

[18] = target: ATP-dependent 6-phosphofructokinase (Trypanosoma brucei brucei) (UniProt O15648); experiment: qHTS Validation Assay to Find Inhibitors of T. brucei phosphofructokinase (AID 485368); conditions: outcome: dose series up to 57.5 µM
Chain of ATP-dependent 6-phosphofructokinase (Trypanosoma brucei brucei) (O15648 whole entry, looked up): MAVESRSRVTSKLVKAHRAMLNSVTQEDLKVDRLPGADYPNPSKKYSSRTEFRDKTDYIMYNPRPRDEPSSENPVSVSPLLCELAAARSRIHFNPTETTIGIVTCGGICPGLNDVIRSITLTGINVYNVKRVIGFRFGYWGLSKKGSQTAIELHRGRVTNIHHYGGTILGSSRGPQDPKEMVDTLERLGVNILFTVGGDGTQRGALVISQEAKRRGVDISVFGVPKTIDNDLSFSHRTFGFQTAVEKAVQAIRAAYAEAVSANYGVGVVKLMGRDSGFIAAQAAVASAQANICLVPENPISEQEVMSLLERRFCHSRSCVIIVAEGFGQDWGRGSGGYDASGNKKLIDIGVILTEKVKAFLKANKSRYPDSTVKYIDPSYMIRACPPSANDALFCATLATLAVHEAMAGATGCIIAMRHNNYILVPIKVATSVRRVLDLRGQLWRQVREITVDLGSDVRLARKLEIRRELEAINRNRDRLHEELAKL
Summary of the method: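 ADP-Glo luminescence, two-step: residual ATP depleted, then ADP converted to ATP for luciferase. Enzyme 1.25 nM, F6P 0.5 mM, ATP 0.1 mM, pH 8.0 TEA buffer, 45 min RT. Curves fitted and classed by quality and efficacy.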

| Compound | Potency [1] | outcome [2] | Potency [3] | Potency [4] | outcome [5] | Potency [6] | Potency [7] | outcome [8] | Potency [9] | outcome [10] | Potency [11] | outcome [12] | Potency [13] | Potency [14] | Potency [15] | Potency [16] | outcome [17] | outcome [18] |
| --- | --- | --- | --- | --- | --- | --- | --- | --- | --- | --- | --- | --- | --- | --- | --- | --- | --- | --- |
| CCC(=O)c1ccc2c(c1)N(CCCN(C)C)c1ccccc1S2 | 11.2 µM (active) | inactive | inactive | inactive | inactive | inactive | 16.5 µM (active) | inactive | inactive | inactive | inactive | inactive |  |  |  |  |  |  |
| O=C(O)CCCCCCCC(=O)O | inactive | inactive | inactive | inactive | inactive | inactive | inactive | inactive | inactive | inactive | inactive | inactive | inactive | inactive | inactive | inactive | inactive |  |
| CCCOc1ccccc1-c1nc2n[nH]nc2c(=O)[nH]1 | inactive | inactive | inactive |  | inactive |  | inactive | inactive | inactive | inactive | inactive | inactive | inactive | inactive |  | inactive | inactive | inactive |
| CCCN(CCC)C(=O)C(CCC(=O)O)NC(=O)c1ccccc1 (stereo unspecified) | inactive | inactive | inactive | inactive |  | inactive | inactive | inactive | inactive | inactive | inactive | inactive | inactive | inactive | inactive | inactive | inactive |  |
| Cc1ccc(=O)n(-c2ccccc2)c1 | inactive | inactive | inactive |  | inactive | inactive | inactive | inactive | inactive | inactive | inactive | inactive | inactive | inactive | inactive | inactive | inactive | inactive |
| Cc1nc2sccn2c(=O)c1CCN1CCC(=C(c2ccc(F)cc2)c2ccc(F)cc2)CC1 | 11.2 µM (active) | inactive | inactive |  | inactive | inactive |  | inactive |  | inactive |  | inactive | 11.7 µM (active) |  |  | inactive | inactive |  |
| C(=C\c1ccccc1)/CN1CCN(C(c2ccccc2)c2ccccc2)CC1 | 11.2 µM (active) | inactive | inactive | inactive |  |  | inactive | inactive | inactive |  | inactive | inactive | inactive |  | inactive | inactive | inactive |  |
| CC(C)(C)NCC(O)c1cc(O)cc(O)c1 (stereo unspecified) | inactive | inactive | inactive |  | inactive |  | inactive | inactive | inactive |  | inactive |  | inactive | inactive | inactive | inactive | inactive |  |
| CCN1CCc2nc(N)oc2CC1 | inactive | inactive | inactive |  | inactive | inactive | inactive | inactive | inactive |  | inactive | inactive | inactive | inactive | inactive | inactive | inactive | inactive |
| CC(=O)Oc1cc(C(C)C)c(OCCN(C)C)cc1C | inactive | inactive | inactive |  | inactive | inactive | inactive | inactive | inactive | inactive | inactive | inactive | inactive | inactive | inactive | inactive | inactive | inactive |
| COCCc1ccc(OCC(O)CNC(C)C)cc1 (stereo unspecified) | inactive | inactive | inactive |  | inactive | inactive | inactive | inactive | inactive |  | inactive |  | inactive | inactive | inactive | inactive | inactive |  |
| CN(C)C(=O)Oc1ccc[n+](C)c1 | inactive | inactive | inactive | inactive |  |  | inactive | inactive | inactive |  | inactive | inactive | inactive |  | inactive | inactive | inactive | inactive |
| NC(N)=NC(=O)Cc1c(Cl)cccc1Cl | 1.41 µM (active) | inactive | inactive |  | inactive | inactive | inactive | inactive | inactive | inactive |  | inactive | inactive |  | 5.22 µM (active) |  | inactive | inactive |
| CCCN(CCC)CCc1cccc2c1CC(=O)N2 | inactive | inactive | inactive |  | inactive | inactive | inactive | inactive | inactive | inactive | inactive | inactive | inactive | inactive | inactive | inactive | inactive |  |
| Cc1nnc(SCC2=C(C(=O)O)N3C(=O)[C@@H](NC(=O)Cn4cnnn4)[C@H]3SC2)s1 | inactive | inactive | inactive |  | inactive | inactive | inactive |  | inactive |  | inactive | inactive | inactive |  | inactive | inactive | inactive |  |
| c1cnc(N2CCN(Cc3ccc4c(c3)OCO4)CC2)nc1 | inactive | inactive | inactive | inactive |  | inactive | inactive | inactive | inactive |  | inactive | inactive | inactive | inactive | inactive | inactive | inactive |  |
| CCCC(C(=O)OCCN(CC)CC)(c1ccccc1)c1ccccc1 | 2.51 µM (active) | inactive | inactive |  | inactive | inactive | inactive | inactive | inactive | inactive |  | inactive |  |  |  |  | inactive |  |
| CN(C)CCOC(=O)COc1ccc(Cl)cc1 | inactive | inactive | inactive |  | inactive | inactive | inactive | inactive | inactive |  | inactive | inactive | inactive |  |  |  | inactive |  |
